Measurements published in PubChem BioAssay AID2778 (National Center for Advancing Translational Sciences (NCATS), 2010).
Inconclusive results are not listed. The source made the active and inactive calls. Calls follow the shape of the dose curve; as a rule, active = well fitted inhibition curve with a large enough effect; inconclusive = small, poorly fitted or top-dose-only effect, or effect the other way; inactive = flat fitted curve, though single readings scatter.

Target: Menin (Homo sapiens) (UniProt O00255)
Assay: Confirmation of Inhibitors Targeting the Menin-MLL Interaction in MLL Related Leukemias: Confirmation in an HTRF (commercial TR-FRET) Assay using His-tagged menin and biotin-labeled MLL peptide
Conditions: His-menin / biotin-MLL peptide binding; series mostly up to 126 µM
Outline: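 Compounds were incubated 1 hr at ambient with a preformed His6-menin (200 nM)/biotinylated MLL-w.t. peptide (80 nM) complex in Tris pH 7.5 buffer; anti-His Eu-cryptate (3.5 nM) and SA-XL665 (10 nM) added, TR-FRET read after 1h.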

Menin (Homo sapiens), sequence (O00255 whole entry, looked up): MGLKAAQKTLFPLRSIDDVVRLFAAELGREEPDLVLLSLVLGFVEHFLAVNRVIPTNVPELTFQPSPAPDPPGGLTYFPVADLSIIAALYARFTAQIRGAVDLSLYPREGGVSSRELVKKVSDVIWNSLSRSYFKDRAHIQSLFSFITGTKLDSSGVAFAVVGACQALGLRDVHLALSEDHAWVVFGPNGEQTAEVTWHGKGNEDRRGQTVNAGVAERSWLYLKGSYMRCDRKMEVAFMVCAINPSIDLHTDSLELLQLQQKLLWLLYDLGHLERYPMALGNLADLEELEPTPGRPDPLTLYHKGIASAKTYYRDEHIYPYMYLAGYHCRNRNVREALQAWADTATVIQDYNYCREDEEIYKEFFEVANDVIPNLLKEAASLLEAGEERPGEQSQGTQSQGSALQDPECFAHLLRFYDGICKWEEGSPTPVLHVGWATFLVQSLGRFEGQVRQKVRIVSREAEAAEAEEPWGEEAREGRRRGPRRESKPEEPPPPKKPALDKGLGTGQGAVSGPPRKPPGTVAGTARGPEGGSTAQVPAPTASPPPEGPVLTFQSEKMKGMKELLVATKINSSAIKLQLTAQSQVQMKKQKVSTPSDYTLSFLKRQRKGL

Potency, inactive:
CN(C)CCc1c[nH]c2ccc(CC3COC(=O)N3)cc12 (centres undefined)
CC(NC(=O)c1cnc2ccccc2n1)c1ccccc1 (centres undefined)
CC(=O)c1cccc(OCC(O)CNCC2COc3ccccc3O2)c1 (centres undefined)
O=C(CCN1CCN(c2ccc([N+](=O)[O-])cc2)CC1)c1ccc(Cl)cc1
